Source: PubChem BioAssay (NCI)
Values joined by “and” are separate entries in the source; they are usually repeats but may differ in a detail not shown here. Equal values may be shown once. Compounds without any hit were thinned out: in the full panel of roughly 83,000, 20% have a hit.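 96-well plates, one dose, 48 hours. Percent growth reported; active if below 10.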 Active and inactive are the calls of the source.

What was measured:
Experiment in all cases: NCI-60 one-dose screen, 48 h (100 = growth as untreated, 0 = no growth, -100 = all killed)
Conditions in all cases: 10 µM unless noted
[1] = system: NCI-H23 lung
[2] = system: NCI-H226 lung
[3] = system: NCI-H322M lung
[4] = system: HOP-62 NSCLC
[5] = system: NCI-H460 lung
[6] = system: HOP-92 NSCLC
[7] = system: NCI-H522 lung
[8] = system: A549/ATCC NSCLC
[9] = system: 786-0 renal
[10] = system: COLO 205 colon
[11] = system: DU-145 prostate
[12] = system: K-562 leukemia
[13] = system: MALME-3M melanoma
[14] = system: MDA-MB-231 breast
[15] = system: RXF 393 renal
[16] = system: SF-268 CNS
[17] = system: SF-295 CNS
[18] = system: SF-539 CNS
[19] = system: UACC-257 melanoma
[20] = system: M14 melanoma

| Structure (SMILES) | growth [1] | growth [2] | growth [3] | growth [4] | growth [5] | growth [6] | growth [7] | growth [8] | growth [9] | growth [10] | growth [11] | growth [12] | growth [13] | growth [14] | growth [15] | growth [16] | growth [17] | growth [18] | growth [19] | growth [20] |
| --- | --- | --- | --- | --- | --- | --- | --- | --- | --- | --- | --- | --- | --- | --- | --- | --- | --- | --- | --- | --- |
| CONC1=Nc2cc(NC(N)=NCc3ccccc3)c(N(C)C3CCCCC3)cc2OC1 | 68.3% (inactive) | 67.3% (inactive) | 87% (inactive) | 82.3% (inactive) | 59.7% (inactive) | 35.4% (inactive) | 59.3% (inactive) | 78.7% (inactive) | 71.2% (inactive) | -36.1% (active) | 72.6% (inactive) | 23.6% (inactive) | 78.6% (inactive) | 25.5% (inactive) | 41.2% (inactive) | 68.1% (inactive) | 83.3% (inactive) | 75.9% (inactive) | 89.5% (inactive) | 78.1% (inactive) |
| CCOC(=O)C(=CCC(C)C)C(=O)OCC | 93.1% (inactive) | 93.4% (inactive) | 104% (inactive) | 89% (inactive) | 106% (inactive) | 89.3% (inactive) | 104% (inactive) | 104% (inactive) | 95.9% (inactive) | 116% (inactive) | 99.3% (inactive) | 125% (inactive) | 120% (inactive) | 99.6% (inactive) | 113% (inactive) | 94.9% (inactive) | 120% (inactive) | 95.7% (inactive) | 110% (inactive) | 95.7% (inactive) |
| COc1ccc(/C(C)=C(\c2ccc(OCCN3CCOCC3)cc2)c2ccc(OC(=O)C3CCCCC3)cc2)cc1 | 101% (inactive) | 113% (inactive) | 99.5% (inactive) | 108% (inactive) | 107% (inactive) | 109% (inactive) | 104% (inactive) | 106% (inactive) | 104% (inactive) | 110% (inactive) | 95.7% (inactive) | 89.2% (inactive) | 97.7% (inactive) | 111% (inactive) | 121% (inactive) | 101% (inactive) | 103% (inactive) | 94.7% (inactive) | 112% (inactive) | 102% (inactive) |
| O=C(NNc1ccccc1)C1CCCN1 (stereo not given) | 98.8% (inactive) | 80.9% (inactive) | 86% (inactive) | 76.7% (inactive) | 99.1% (inactive) | 108% (inactive) | 52.2% (inactive) | 75.9% (inactive) | 89.2% (inactive) | 103% (inactive) | 60.7% (inactive) | 11% (inactive) | 76.4% (inactive) | 86.1% (inactive) | 107% (inactive) | 64.6% (inactive) | 85% (inactive) | 80.5% (inactive) | 88.6% (inactive) | 43.1% (inactive) |
| O=C1c2cccc3cccc(c23)C(=O)N1N1C(=O)c2cccc3c(N4CCNCC4)ccc(c23)C1=O | 92.2% (inactive) | 98.6% (inactive) | 88.2% (inactive) | 88.9% (inactive) | 72.4% (inactive) | 78.2% (inactive) | 93.8% (inactive) | 89.9% (inactive) | 73.7% (inactive) | 95.2% (inactive) | 107% (inactive) | -59.2% (active) | 88.9% (inactive) | 85.8% (inactive) | 101% (inactive) | 88.7% (inactive) | 101% (inactive) | 100% (inactive) | 95.2% (inactive) | 96.6% (inactive) |
| O=C(Cc1ccc(F)cc1)c1ccccc1 | 103% (inactive) | 110% (inactive) | 99% (inactive) | 109% (inactive) | 108% (inactive) | 89.7% (inactive) | 101% (inactive) | 102% (inactive) | 97.6% (inactive) | 134% (inactive) | 127% (inactive) | 100% (inactive) | 107% (inactive) | 111% (inactive) | 118% (inactive) | 113% (inactive) | 117% (inactive) | 113% (inactive) | 114% (inactive) | 105% (inactive) |
| O=C(O)c1ccccc1Cc1ccc(F)c2ccccc12 | 97.5% (inactive) and 105% (inactive) | 107% (inactive) | 109% (inactive) and 112% (inactive) | 94.3% (inactive) and 109% (inactive) | 109% (inactive) and 99.2% (inactive) | 74.6% (inactive) | 94.5% (inactive) and 89.9% (inactive) | 101% (inactive) and 95.3% (inactive) | 125% (inactive) and 110% (inactive) | 101% (inactive) and 121% (inactive) | 90.6% (inactive) and 116% (inactive) | 103% (inactive) and 98.4% (inactive) | 102% (inactive) and 117% (inactive) | 115% (inactive) and 106% (inactive) | 107% (inactive) and 95.9% (inactive) | 102% (inactive) and 103% (inactive) | 71.1% (inactive) and 103% (inactive) | 117% (inactive) and 107% (inactive) | 107% (inactive) and 98.8% (inactive) | 129% (inactive) and 102% (inactive) |
| CCN1CCN(CC(=O)Nc2nc3ccc(NCc4ccc(C)cc4)cc3s2)CC1 | 72.6% (inactive) | 72% (inactive) | 87.6% (inactive) | 78.5% (inactive) | 44.5% (inactive) | 39% (inactive) | 93.7% (inactive) | 73.4% (inactive) | 68% (inactive) | 16.3% (inactive) | 84.3% (inactive) | -0.543% (active) | -41.5% (active) | 59.1% (inactive) | 56.1% (inactive) | 73.5% (inactive) | 88.2% (inactive) | 22.2% (inactive) | 34% (inactive) | -44% (active) |
| Clc1cccc(Nc2ncnc3ccc(-c4cncc(-n5cnnn5)c4)cc23)c1 | 80% (inactive) | 73% (inactive) | 15.2% (inactive) | 83% (inactive) | 81.6% (inactive) | 21.7% (inactive) | 49.2% (inactive) | 55.7% (inactive) | 42.9% (inactive) | 87.9% (inactive) | 43.5% (inactive) | 71.5% (inactive) | 88.2% (inactive) | 67.3% (inactive) | 48.4% (inactive) | 70.6% (inactive) | 76.9% (inactive) | 87.3% (inactive) | 92.9% (inactive) | 53.2% (inactive) |
| CCN(C(=O)N1CCN(c2cc3c(cc2F)c(=O)c(C(=O)O)cn3C2CC2)CC1)c1nc(-c2ccccc2)cs1 | 6.27% (active) | 20.9% (inactive) | 13.3% (inactive) | 36% (inactive) | 5.27% (active) | -18.4% (active) | -1.7% (active) | 12.4% (inactive) | 14.3% (inactive) | 64.1% (inactive) | 27.1% (inactive) | 13.8% (inactive) | 22.1% (inactive) | 5.26% (active) | 19.7% (inactive) | 25% (inactive) | 8.29% (active) | 8.47% (active) | 74.1% (inactive) | 22.9% (inactive) |
| CCCCC#Cc1c(/C=C(\CCCC)SCC)n(C)c(=O)[nH]c1=O | 94.1% (inactive) | 93.2% (inactive) | 97.7% (inactive) | 94.8% (inactive) | 93.8% (inactive) | 82.8% (inactive) | 79.7% (inactive) | 83.1% (inactive) | 98.5% (inactive) | 108% (inactive) | 110% (inactive) | 72.2% (inactive) | 112% (inactive) | 102% (inactive) | -12.1% (active) | 93.7% (inactive) | 114% (inactive) | 98.4% (inactive) | 98.9% (inactive) | 105% (inactive) |
| Cc1ccc(-c2nc(SCC(=O)c3ccc(C#N)cc3)[nH]c(=O)c2C#N)cc1 | 105% (inactive) | 110% (inactive) | 106% (inactive) | 103% (inactive) | 115% (inactive) | 108% (inactive) | 82.1% (inactive) | 98.4% (inactive) | 96.1% (inactive) | 88.9% (inactive) | 102% (inactive) | 96.3% (inactive) | 99.2% (inactive) | 100% (inactive) | 117% (inactive) | 96% (inactive) | 103% (inactive) | 92.2% (inactive) | 100% (inactive) | 96.7% (inactive) |
| COc1ccc(N2CCN(S(=O)(=O)c3oc(-c4ccccc4)nc3C#N)CC2)cc1 | 57.3% (inactive) | 64.5% (inactive) | 97.6% (inactive) | 106% (inactive) | 94.8% (inactive) | 101% (inactive) | 25.2% (inactive) | 99.4% (inactive) | 85.5% (inactive) | 80% (inactive) | 104% (inactive) | 15.3% (inactive) | 69.6% (inactive) | 77.2% (inactive) | 66.4% (inactive) | 102% (inactive) | 104% (inactive) | 68.2% (inactive) | 88% (inactive) | 47.4% (inactive) |
| OCCN1CCN(CC/C=C2\c3ccccc3Sc3ccc(Cl)cc32)CC1 | 50.7% (inactive) and 82.9% (inactive) | 88.2% (inactive) and 110% (inactive) | 83.1% (inactive) | -34.7% (active) and -66.1% (active) | 2.77% (active) and -25% (active) | 10.9% (inactive) and -12.9% (active) | 37.9% (inactive) and 13.3% (inactive) | 60% (inactive) and 38.2% (inactive) | 38.6% (inactive) | -75.6% (active) and -87.3% (active) | 17.1% (inactive) and 65% (inactive) | -90.8% (active) and -68.9% (active) | -53.2% (active) | 29.3% (inactive) and 44.8% (inactive) | 23.5% (inactive) | 51.7% (inactive) and 46.6% (inactive) | 47.6% (inactive) and 31% (inactive) | 31.8% (inactive) and 59.7% (inactive) | -83.9% (active) and -94.1% (active) | -98.7% (active) and -88.3% (active) |
